# Among all 48,000 compounds or so, about 13,000 (27%) showed an effect of 50% or more. This is one part of the list.
# System: Wolbachia pipientis
# Assay: Anti-Wolbachia Cell-Based Screen
# Format: functional
# Parameters: scale not given: in the data most compounds retested in dose-response had high values
# Settings: 5 µM
row,Structure (SMILES),Percent Effect [%]
1,Cn1cc(-c2ncc3c(c2C(=O)O)CCN(Cc2ccccn2)C3)cn1.O=C(O)C(F)(F)F.O=C(O)C(F)(F)F,106.1
2,CN(Cc1ccccc1OC(F)(F)F)C(=O)C1CCCN(C(N)=O)C1 (stereo unspecified),15.24
3,Cn1cc(CN2CCOC(c3cccc(-c4cccc(F)c4)n3)C2)cn1 (stereo unspecified),143.3
4,CCc1ccc(CNC(=O)N2CCN(Cc3cc(C)no3)CC2)s1,7.686
5,Cc1ncc(CN(C)c2nc3c(cnn3C(C)(C)C)c(=O)[nH]2)s1,5.937
6,COCCN1C[C@H]2[C@@H](C1)N(C(=O)c1cccs1)CC[C@H]2OC,-4.854
7,Cc1cncc(C(=O)N2CCCCC2c2nc(C)cs2)c1 (stereo unspecified),6.279
8,Cn1ccnc1CN1CCC2(CC1)COCCN(c1ncccn1)C2,118.1
9,Cc1ccc(S(=O)(=O)N2CC(C)Oc3ncccc32)c(F)c1 (stereo unspecified),-7.297
10,c1ccc2c(c1)CN(c1ncnc3sc4c(c13)CCNC4)CCO2,-13.02
11,COCC(=O)N1CCN(Cc2coc(-c3cccc(F)c3)n2)CC1,-10.41
12,CN(C)C(=O)CO[C@H]1COCCN(C2CCOCC2)C1,-5.811
13,CCCN(CC1COc2ccccc2O1)C(=O)CCN1C(=O)CCC1=O (stereo unspecified),23.62
14,COCC1COCCC12CCN(C(=O)CCOc1ccccc1)CC2 (stereo unspecified),9.795
15,CC(C)=CCCN1CCN(C)C2(CCC(=O)N(C)CC2)C1 (stereo unspecified),4.747
16,CO[C@H]1CN(Cc2nc3ccccc3n2C)CC[C@@]12CCCO2,137.2
17,Cc1ccc(CN2C[C@H](O)C[C@H]2c2nc(-c3ccc(F)cc3)no2)cc1,-12.23
18,CC(=O)N[C@@H](C)C(=O)NCc1cccnc1Oc1ccccc1F,-9.866
19,CS(=O)(=O)N1CC2(CCN(CC3CCCCC3)CC2)Cc2ccccc21,144

row,Structure (SMILES),Percent Effect [%]
1,O=C(NC1CC2(CCN(CCO)CC2)Oc2ccccc21)c1csnn1 (stereo unspecified),-25.87
2,N[C@H]1CN(C(=O)c2ccc3[nH]c(=O)c(=O)[nH]c3c2)C[C@@H]1c1ccccc1,97.68
3,Cc1cc(N2CCN(C(=O)c3cc(Cl)c[nH]3)CC2)nc(C)n1,-11.81
4,CC(C)NC(=O)NC[C@H]1OC[C@@H](NCc2ccccc2O)[C@@H]1O,1.072
5,O=C(NCC1CCS(=O)(=O)C1)c1ccc2cccc(Cl)c2n1 (stereo unspecified),-11.54
6,CC(NC(=O)NCCc1cnn(C)c1)c1ccc(Cl)s1 (stereo unspecified),7.772
7,CC1(C)CN=C(N2CCN(CC3CCCCO3)CC2)S1 (stereo unspecified),87.51
8,Cn1cccc1-c1cc(C(=O)N2CCCC2c2ccc(C(N)=O)s2)[nH]n1 (stereo unspecified),-10.74
9,CCc1cnc(N)nc1NCCCN1CCCCC1CO (stereo unspecified),90.38
10,CN(Cc1cccs1)C1CCC[C@@H]2CN(C(=O)c3cnccn3)C[C@H]12.O=C(O)C(F)(F)F (stereo partly specified),14.26
11,Nc1nc2c(c(N3CCCC(OCc4ccccn4)C3)n1)CCNCC2 (stereo unspecified),94.61
12,Cc1nn(C)c(C)c1CCC(=O)NCc1csc(N2CCCC2)n1,-4.027
13,CNS(=O)(=O)c1cccc(CNCc2ccsc2)c1,4.811
14,COc1ccc2c(c1)[C@@H](CCNC(C)=O)CC(C)(C)O2,118.9
15,COCCOc1ccc(-c2noc([C@@H]3CCCN3C3CCC3)n2)cn1,-15.03
16,N#Cc1ccc(SCCC(=O)O)cc1,-2.439
17,Cn1ccnc1CN1CCC2(CC1)CC(NC(=O)c1ccccn1)CO2.O=C(O)C(F)(F)F (stereo unspecified),-5.802
18,N#Cc1cccc(CNC(=O)NC2CCN(CC(F)F)CC2)c1,-0.5422
19,Cc1nc2c(c(NCCc3nc(C)c(Cl)s3)n1)CCNCC2,2.221

row,Structure (SMILES),Percent Effect [%]
1,COCC(=O)N(Cc1cccnc1)CC1CCCN(C2CCCCC2)C1 (stereo unspecified),-12.35
2,COc1cc(C)cc(-c2nc3c([nH]2)CCNC3)c1OC,7.084
3,N#CCc1ccc(OCC(=O)NS(=O)(=O)c2cccs2)cc1,5.016
4,Cc1cc(C)c2c(N(C)CC3CCOC3)ncnc2n1 (stereo unspecified),14.02
5,Cc1ccc(F)cc1C(=O)N1C[C@@H](CN2CCOCC2)[C@@H](CO)C1,-1.252
6,COC[C@@]12CCO[C@@H]1CCN(C(=O)COc1ccccc1OC)C2,3.153
7,Cc1cc(C(=O)N2CCNC(=O)C2)c(C)n1Cc1ccccn1,-1.908
8,CN(C)C(C(=O)N1CC(Oc2ccccc2F)C1)c1ccccc1F (stereo unspecified),-4.147
9,Cn1cnc2c1C(COCC1CCOCC1)CN(C(=O)c1ccco1)C2.O=C(O)C(F)(F)F (stereo unspecified),-6.702
10,COc1ccc(C(N)c2cccc(S(C)(=O)=O)c2)cc1 (stereo unspecified),4.589
11,CCn1c(C)cc(-c2csc(Cn3ccc(=O)[nH]c3=O)n2)c1C,-14.65
12,NC(=O)NCC(=O)N1C[C@H]2CC[C@@H]1CN(Cc1ccccc1)C2,-2.465
13,COCCN1CCC(NCc2c(F)cccc2F)C1 (stereo unspecified),93.26
14,CN(C)C(=O)CO[C@H]1CN(Cc2nccs2)[C@@H]2COC[C@H]12.O=C(O)C(F)(F)F,104.4
15,NCCO[C@H]1C[C@@H](O)C12CCN(Cc1c(F)cccc1F)CC2,-12.61
16,Cc1cc(-c2cnn(CCNC(=O)CCn3cccn3)c2C2CC2)on1,139.3
17,CC(C)COCC1CN(Cc2ccc3c(c2)OCO3)Cc2ncn(C)c21.O=C(O)C(F)(F)F.O=C(O)C(F)(F)F (stereo unspecified),29.31
18,Cc1nc(C(C)NC(=O)COc2ccc(F)cc2)n[nH]1 (stereo unspecified),-12.19
